Measured values reported in PubChem BioAssay (Tox21).
Records with an inconclusive call do not appear. Active and inactive are the calls of the source. Unless noted, the call rests on the fitted dose curve; in most records, active means well fitted curve in the direction sought with a large enough effect in the repeat runs; inconclusive means weak or mixed curves; inactive means no such curve, though single readings can be large; an effect the other way counts as inactive or inconclusive. Positions of bridges follow the written chain, without caps; N, C: chain ends. Non-standard residues stand in square brackets, D forms with d. Residues, ends and D or L forms follow the SMILES beside them. hArg = N=C(N)NCCCC[C@H](N)C(=O)O; Mpa = O=C(O)CCS

Experiments:
[1] = qHTS RealTime-Glo MT Cell Viability Assay in HEK293 cells - 24 hour (AID 1224886); further: top concentration of the series differs between compounds; nearly all actives have a fitted effect of over 50% in size
Method in brief: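 HEK293 cells seeded with NanoLuc/prosubstrate reagent, rested 5 h at 37 C, then dosed and kept at 37 C up to 40 h. Nonlytic real-time luminescence from viable cells read at 0, 8, 16, 24, 32 and 40 h.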

[2] = qHTS RealTime-Glo MT Cell Viability Assay in HEK293 cells - 8 hour (AID 1224887); further: top concentration of the series differs between compounds; nearly all actives have a fitted effect of over 50% in size
Method in brief: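 Measured as luminescence from the same continuously cultured HEK293 wells at successive time points (0, 8, 16, 24, 32, 40 h) after compound addition. Reagent present from seeding; dosing at 5 h; incubation 37 C.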

[3] = A CellTox Green Cytotoxicity Assay to monitor cytotoxicity in HEK293 cells - 16 hour (AID 1224888); further: nearly all actives have a fitted effect of over 35% in size
Method in brief: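 Homogeneous no-lysis format: HEK293 cell suspension mixed with CellTox Green reagent, seeded, incubated 5 h at 37 C/5% CO2, then dosed by pintool with compound in DMSO.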

[4] = qHTS RealTime-Glo MT Cell Viability Assay in HepG2 cells - 0 hour (AID 1224889); further: nearly all actives have a fitted effect of over 50% in size
Method in brief: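 HepG2 cells (600/well) were dispensed with RealTime-Glo reagents, incubated 5 h at 37 °C, then treated with compounds in DMSO for up to 40 h. Nonlytic NanoLuc luminescence reflecting viable cells was read at each stated time point.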

[5] = A CellTox Green Cytotoxicity Assay to monitor cytotoxicity in HepG2 cells - 8 hour (AID 1224890); further: nearly all actives have a fitted effect of over 45% in size
Method in brief: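 Fluorescent DNA-binding dye, 600 HepG2 cells/well, 5 h preincubation then compound in DMSO; same plates read at 0–40 h, 37 C.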

[6] = qHTS assay to identify small molecule antagonists of the estrogen receptor alpha (ER-alpha) signaling pathway using the BG1 cell line in the presence of 0.1 nM 17-beta-estradiol - cell viability counter screen (AID 1259241); further: nearly all actives have a fitted effect of over 40% in size
Method in brief: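 Cytotoxicity counter-screen: live-cell protease activity measured by fluorescence (30 min reagent step) in the same wells. Cells were VM7Luc4E2 with endogenous ER-alpha and ERE-driven luciferase, treated 22 hr at 37C alongside 0.1 nM 17beta-estradiol final.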

[7] = qHTS assay to identify small molecule antagonists of the androgen receptor (AR) signaling pathway using the MDA cell line in the presence of 0.5 nM R1881 - cell viability counter screen (AID 1259242); further: nearly all actives have a fitted effect of over 45% in size
Method in brief: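 Human breast carcinoma MDA-kb2 cells, cultured without CO2, receive compounds alongside 0.5 nM (final) R1881 agonist. After 16 hr at 37C, viability is taken as live-cell protease signal.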

[8] = biological target: Estrogen receptor (Homo sapiens) (UniProt P03372); test: qHTS assay to identify small molecule antagonists of the estrogen receptor alpha (ER-alpha) signaling pathway using the BG1 cell line in the presence of 0.1 nM 17-beta-estradiol (AID 1259244); further: nearly all actives have a fitted effect of over 50% in size
Sequence of Estrogen receptor (Homo sapiens) (P03372 whole entry, looked up): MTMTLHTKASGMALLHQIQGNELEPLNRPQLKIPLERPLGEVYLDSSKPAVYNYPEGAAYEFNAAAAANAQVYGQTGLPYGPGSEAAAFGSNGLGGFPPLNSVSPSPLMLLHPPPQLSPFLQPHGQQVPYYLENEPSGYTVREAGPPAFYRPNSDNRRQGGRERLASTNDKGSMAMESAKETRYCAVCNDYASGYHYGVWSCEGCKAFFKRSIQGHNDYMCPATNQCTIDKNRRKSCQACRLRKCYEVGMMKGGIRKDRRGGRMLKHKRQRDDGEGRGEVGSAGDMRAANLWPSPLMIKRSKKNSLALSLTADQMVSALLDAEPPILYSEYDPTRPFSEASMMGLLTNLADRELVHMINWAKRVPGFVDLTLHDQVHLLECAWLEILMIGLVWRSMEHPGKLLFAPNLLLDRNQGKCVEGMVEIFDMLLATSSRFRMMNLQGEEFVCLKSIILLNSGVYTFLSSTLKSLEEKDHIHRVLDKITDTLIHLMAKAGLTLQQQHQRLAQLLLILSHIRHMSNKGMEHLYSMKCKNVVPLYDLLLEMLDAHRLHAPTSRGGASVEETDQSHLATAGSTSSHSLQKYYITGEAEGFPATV
Method in brief: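 Seeding of stripped-serum-adapted VM7Luc4E2 cells, 24 h attachment, compound transfer, then 0.1 nM final 17beta-estradiol; after 22 h incubation, ONE-Glo reagent and luminescence reading.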

[9] = qHTS assay to identify small molecule phospholipidosis (PLD) inducers (AID 1259344; active means well fitted curve in the direction sought with a large enough effect; an effect the other way counts as inactive or inconclusive)
Method in brief: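 Image-based: LipidTOX Red pit count/intensity per well and per cell; HepG2, 24 h compound at 37 C, PFA fixation, Hoechst counterstain.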
On the % scale 0 is the no-effect control and ±100 the full control effect.

CC(=O)C1C(=O)C=C(C)OC1=O (configuration not stated)
inactive: Potency [1] | Potency [2] | Potency [3] | Potency [4] | Potency [5] | outcome [6] | outcome [7] | outcome [8]

Cc1c(Cl)cccc1Cl
inactive: Potency [1] | Potency [2] | Potency [3] | Potency [4] | Potency [5] | outcome [6] | outcome [7] | outcome [8]

CN(C)CCOC(=O)C(c1ccccc1)C1(O)CCCC1 (configuration not stated)
inactive: Potency [1] | Potency [2] | Potency [3] | Potency [4] | Potency [5] | outcome [6] | outcome [7] | outcome [8] | outcome [9]

O=C(O)c1cc2ccccc2nc1C(=O)O
inactive: Potency [1] | Potency [2] | Potency [3] | Potency [4] | Potency [5] | outcome [6] | outcome [7] | outcome [8]

Cc1c(NC(=O)c2cccnc2)c(=O)n(-c2ccccc2)n1C
inactive: Potency [1] | Potency [2] | Potency [3] | Potency [4] | Potency [5] | outcome [6] | outcome [7] | outcome [8] | outcome [9]

CCCCCCCCCCCCCCC(=O)NC(CO)CCCCCCCCCCCCCC (configuration not stated)
inactive: Potency [1] | Potency [2] | Potency [3] | Potency [4] | Potency [5] | outcome [6] | outcome [7] | outcome [8]

CCCCCCC1(C)CCC(=O)O1 (configuration not stated)
inactive: Potency [1] | Potency [2] | Potency [3] | Potency [4] | Potency [5] | outcome [6] | outcome [7] | outcome [8]

ONc1ccccc1
inactive: Potency [1] | Potency [2] | Potency [3] | Potency [4] | Potency [5] | outcome [6] | outcome [7] | outcome [8]

CN(C)CCCO[C@@H]1[C@H]2OC(C)(C)O[C@H]2O[C@@H]1C(O)CO (some centres not stated)
inactive: Potency [1] | Potency [2] | Potency [3] | Potency [4] | Potency [5] | outcome [6] | outcome [7] | outcome [8] | outcome [9]

Cc1c(N)cccc1Cl
inactive: Potency [1] | Potency [2] | Potency [3] | Potency [4] | Potency [5] | outcome [6] | outcome [7] | outcome [8]

CC1(C)CC(OC(=O)CCCCCCCCC(=O)OC2CC(C)(C)NC(C)(C)C2)CC(C)(C)N1
inactive: activity change, negative = cytotoxicity [1] 13.9% [at 15.8 µM] | activity change, negative = cytotoxicity [2] 1.91% [at 15.8 µM] | activity change [3] -6.19% [at 15.8 µM, active compounds read high] | activity change, negative = cytotoxicity [4] 5.75% [at 15.8 µM] | cytotoxicity increase [5] -0.141% [at 15.8 µM] | activity change, negative = cytotoxicity [6] -0.502% [at 19 µM] | viability change, negative = cytotoxic [7] 0.781% [at 19 µM] | activity change, negative = inhibition [8] -2.8% [at 19 µM]

CCC(C)C(C)=O (configuration not stated)
inactive: Potency [1] | Potency [2] | Potency [3] | Potency [4] | Potency [5] | outcome [6] | outcome [7] | outcome [8]

CCCC(CC)c1ccccc1 (configuration not stated)
inactive: Potency [1] | Potency [2] | Potency [3] | Potency [4] | Potency [5] | outcome [6] | outcome [7] | outcome [8]

OC1(c2ccc(Cl)cc2)CCNCC1
inactive: Potency [1] | Potency [2] | Potency [3] | Potency [4] | Potency [5] | outcome [6] | outcome [7] | outcome [8]

NCCOCCN
inactive: Potency [1] | Potency [2] | Potency [3] | Potency [4] | Potency [5] | outcome [6] | outcome [7] | outcome [8]

C=CCCCCCCCCC(=O)OCCCC
inactive: Potency [1] | Potency [2] | Potency [3] | Potency [4] | Potency [5] | outcome [6] | outcome [7] | outcome [8]

C=C(C)c1cccc(C(C)(C)N=C=O)c1
inactive: Potency [1] | Potency [2] | Potency [3] | Potency [4] | Potency [5] | outcome [6] | outcome [7] | outcome [8]

CC(=O)CCC1=C(C)CCCC1(C)C
inactive: Potency [1] | Potency [2] | Potency [3] | Potency [4] | Potency [5] | outcome [6] | outcome [7] | outcome [8]

OC1OCCOC1O (configuration not stated)
inactive: Potency [1] | Potency [2] | Potency [3] | Potency [4] | Potency [5] | outcome [6] | outcome [7] | outcome [8]

Cc1cc(-c2ccccc2)nnc1NCCN1CCOCC1
inactive: Potency [1] | Potency [2] | Potency [3] | Potency [4] | Potency [5] | outcome [6] | outcome [7] | outcome [8]

Cc1ccc2c(c1)C(=O)c1ccccc1C2=O
inactive: Potency [1] | Potency [2] | Potency [3] | Potency [4] | Potency [5] | outcome [6] | outcome [7] | outcome [8]

CN1C[C@@H]2C[C@H]1CN2c1cc2c(cc1F)c(=O)c(C(=O)O)cn2C1CC1
inactive: activity change, negative = cytotoxicity [1] 4.15% [at 15.8 µM] | activity change, negative = cytotoxicity [2] 0.091% [at 15.8 µM] | activity change [3] -3.93% [at 15.8 µM, active compounds read high] | activity change, negative = cytotoxicity [4] 10% [at 15.8 µM] | cytotoxicity increase [5] 6.75% [at 15.8 µM] | activity change, negative = cytotoxicity [6] -8.33% [at 19 µM] | viability change, negative = cytotoxic [7] -2.38% [at 19 µM] | activity change, negative = inhibition [8] -0.393% [at 19 µM] | outcome [9]

CCCC(=O)Nc1ccc(OCC(O)CNC(C)C)c(C(C)=O)c1 (configuration not stated)
inactive: Potency [1] | Potency [2] | Potency [3] | Potency [4] | Potency [5] | outcome [6] | outcome [7] | outcome [8] | outcome [9]

c1ccc2c(CC3=NCCN3)cccc2c1
inactive: Potency [1] | Potency [2] | Potency [3] | Potency [4] | Potency [5] | outcome [6] | outcome [7] | outcome [9]

O=C1OCCO1
inactive: Potency [1] | Potency [2] | Potency [3] | Potency [4] | Potency [5] | outcome [6] | outcome [8]

CN1CCOC(c2ccccc2)c2ccccc2C1 (configuration not stated)
inactive: Potency [1] | Potency [2] | Potency [3] | Potency [4] | Potency [5] | outcome [6] | outcome [7] | outcome [9]

NC(=O)[C@@H]1CSSCCC(=O)N[C@@H](CCCCN=C(N)N)C(=O)NCC(=O)N[C@@H](CC(=O)O)C(=O)N[C@@H](Cc2c[nH]c3ccccc23)C(=O)N2CCC[C@H]2C(=O)N1 ([Mpa][hArg]GDWPC-NH2; disulfide 1-7)
inactive: Potency [1] | Potency [2] | Potency [3] | Potency [4] | Potency [5] | outcome [6] | outcome [7] | outcome [8] | outcome [9]

CC1c2ccccc2CN1NC(=O)c1ccc(Cl)c(S(N)(=O)=O)c1 (configuration not stated)
inactive: Potency [1] | Potency [2] | Potency [3] | Potency [4] | Potency [5] | outcome [6] | outcome [7] | outcome [8] | PLD induction [9] -1.83% [at 1.53 µM]

CCNC(=O)NCc1cccc(Cl)c1
inactive: Potency [1] | Potency [2] | Potency [3] | Potency [4] | Potency [5] | outcome [6] | outcome [7] | outcome [8] | outcome [9]

O=C(CCCCC(=O)Nc1c(I)cc(I)c(C(=O)O)c1I)Nc1c(I)cc(I)c(C(=O)O)c1I
inactive: Potency [1] | Potency [2] | Potency [3] | Potency [4] | Potency [5] | outcome [6] | outcome [7] | outcome [8] | outcome [9]

CC1(C)O[C@H]2CC(=O)OC[C@]23[C@H]2CC[C@@]4(C)[C@H](c5ccoc5)OC(=O)[C@H]5O[C@]54[C@]2(C)C(=O)C[C@@H]13
inactive: Potency [1] | Potency [2] | Potency [3] | Potency [4] | Potency [5] | outcome [6] | outcome [7] | outcome [8] | outcome [9]
